# From PubChem BioAssay AID2073 (Sanford-Burnham Center for Chemical Genomics, 2009)
# Hit rate of the full screen: of about 290,000 compounds, about 570 (0.2%) were called active. Not shown: some 1% with an inconclusive outcome. Cut-off read from the data, not from the text of the source: active = inhibition mostly above about 51% (no sharp cut-off); inconclusive = no clear call, values can overlap the other calls; inactive = mostly below about 53%. The full list was thinned out, with actives kept by preference.
# Molecular target: Voltage-dependent N-type calcium channel subunit alpha-1B (Homo sapiens) (UniProt Q00975)
# Assay: disruptors of CaV2.2 binding to Mint1 – biochemical, HTRF (AID 2073)
# Conditions: HTRF protein-protein interaction, Mint1-CaV2.2, at 20 µM, stronger effect = higher value
# Sequence of Voltage-dependent N-type calcium channel subunit alpha-1B (Homo sapiens) (Q00975 whole entry, looked up): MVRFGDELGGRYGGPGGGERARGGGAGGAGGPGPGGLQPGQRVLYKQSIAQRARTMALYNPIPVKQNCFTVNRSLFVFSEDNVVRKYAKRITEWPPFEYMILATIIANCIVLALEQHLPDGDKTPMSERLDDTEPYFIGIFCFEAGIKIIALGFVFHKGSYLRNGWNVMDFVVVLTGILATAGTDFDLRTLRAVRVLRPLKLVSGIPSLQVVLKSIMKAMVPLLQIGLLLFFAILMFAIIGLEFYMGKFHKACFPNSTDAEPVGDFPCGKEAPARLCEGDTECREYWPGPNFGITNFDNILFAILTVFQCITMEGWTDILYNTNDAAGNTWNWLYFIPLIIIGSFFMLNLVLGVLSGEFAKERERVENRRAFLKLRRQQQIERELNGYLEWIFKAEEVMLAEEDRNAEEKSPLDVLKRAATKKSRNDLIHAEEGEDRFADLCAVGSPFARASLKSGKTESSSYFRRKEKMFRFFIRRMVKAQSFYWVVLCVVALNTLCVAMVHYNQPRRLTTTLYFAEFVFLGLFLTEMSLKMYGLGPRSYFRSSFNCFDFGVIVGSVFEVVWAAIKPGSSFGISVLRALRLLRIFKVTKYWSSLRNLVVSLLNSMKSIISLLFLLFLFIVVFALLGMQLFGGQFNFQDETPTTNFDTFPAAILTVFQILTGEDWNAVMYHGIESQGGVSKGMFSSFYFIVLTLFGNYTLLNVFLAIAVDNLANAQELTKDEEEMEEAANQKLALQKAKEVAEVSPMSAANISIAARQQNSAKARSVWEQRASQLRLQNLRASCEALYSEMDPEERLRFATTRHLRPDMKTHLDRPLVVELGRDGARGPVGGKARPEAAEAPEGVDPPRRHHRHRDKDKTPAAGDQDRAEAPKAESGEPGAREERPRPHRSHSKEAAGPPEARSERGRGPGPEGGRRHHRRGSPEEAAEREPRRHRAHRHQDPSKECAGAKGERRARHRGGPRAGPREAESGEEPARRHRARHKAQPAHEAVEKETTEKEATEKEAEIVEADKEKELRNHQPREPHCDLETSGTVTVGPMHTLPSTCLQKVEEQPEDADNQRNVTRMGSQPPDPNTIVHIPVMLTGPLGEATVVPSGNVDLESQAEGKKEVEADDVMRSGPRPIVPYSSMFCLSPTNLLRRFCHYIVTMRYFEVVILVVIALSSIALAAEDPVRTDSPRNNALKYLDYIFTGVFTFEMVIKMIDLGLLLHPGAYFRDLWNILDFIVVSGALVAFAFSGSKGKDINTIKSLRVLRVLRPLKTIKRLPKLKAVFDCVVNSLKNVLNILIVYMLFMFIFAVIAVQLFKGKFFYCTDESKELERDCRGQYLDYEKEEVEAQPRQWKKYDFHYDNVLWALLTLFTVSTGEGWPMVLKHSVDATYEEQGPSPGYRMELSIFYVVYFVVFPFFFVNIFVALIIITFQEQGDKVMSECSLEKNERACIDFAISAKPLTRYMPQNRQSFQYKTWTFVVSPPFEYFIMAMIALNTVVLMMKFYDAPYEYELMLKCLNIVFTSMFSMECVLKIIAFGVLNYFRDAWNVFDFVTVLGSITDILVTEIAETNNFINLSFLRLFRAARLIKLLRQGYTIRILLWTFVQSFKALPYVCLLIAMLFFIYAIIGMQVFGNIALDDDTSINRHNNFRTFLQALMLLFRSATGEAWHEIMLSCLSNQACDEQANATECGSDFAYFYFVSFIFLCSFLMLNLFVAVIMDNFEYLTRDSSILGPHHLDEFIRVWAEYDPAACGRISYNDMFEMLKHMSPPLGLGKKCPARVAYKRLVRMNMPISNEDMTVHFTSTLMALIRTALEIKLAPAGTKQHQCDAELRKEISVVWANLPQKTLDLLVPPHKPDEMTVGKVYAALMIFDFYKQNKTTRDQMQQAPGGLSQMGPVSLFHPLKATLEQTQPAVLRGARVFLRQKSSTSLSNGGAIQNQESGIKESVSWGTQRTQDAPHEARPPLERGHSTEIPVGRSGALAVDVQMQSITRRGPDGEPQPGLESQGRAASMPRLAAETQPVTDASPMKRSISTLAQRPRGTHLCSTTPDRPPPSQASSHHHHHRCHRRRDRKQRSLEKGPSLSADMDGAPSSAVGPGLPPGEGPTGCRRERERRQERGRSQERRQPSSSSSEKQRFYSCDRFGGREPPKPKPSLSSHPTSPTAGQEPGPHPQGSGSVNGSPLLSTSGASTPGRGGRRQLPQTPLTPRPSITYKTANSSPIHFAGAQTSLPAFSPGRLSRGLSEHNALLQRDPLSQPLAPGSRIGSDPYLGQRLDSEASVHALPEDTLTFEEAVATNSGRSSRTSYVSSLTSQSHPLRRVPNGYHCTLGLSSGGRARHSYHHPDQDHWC
Structure (SMILES),inhibition,inhibition (measured here: average of repeat tests) [%]
COc1ccc(/C=C2\SC(=O)N(CCC(=O)Nc3ccc(S(=O)(=O)Nc4nccs4)cc3)C2=O)cc1,25.3% (inactive),–
N#CC1(C#N)[C@@H](C(=O)C23CC4CC(CC(C4)C2)C3)C12CCOCC2,0% (inactive),–
Nc1ccccc1N=c1ssnc1Cl,4.1% (inactive),–
Fc1ccccc1N1CCN(C2CCCN(Cc3ccccc3C(F)(F)F)C2)CC1 (stereo not drawn),-0.4% (inactive),–
COc1ccccc1N1CCN(C(=O)C2CCN(C(=O)c3cccc(Cl)c3)CC2)CC1,6.4% (inactive),–
COc1ccc(-c2csc(NC(=O)CN3C(=O)CCC3=O)n2)c(OC)c1,6.5% (inactive),–
O=[N+]([O-])c1ccc(O)c(C=Nc2cccc3ccccc23)c1,-35.1% (inactive),–
CC1CN(S(=O)(=O)c2ccccc2)C(C)CN1S(=O)(=O)c1ccccc1 (stereo not drawn),2.3% (inactive),–
Cc1oc(-c2ccc3c(c2)OCCO3)cc1C(=O)NC(CCC(=O)O)C(=O)O (stereo not drawn),20.1% (inactive),–
COc1cc2c(cc1NC(=S)NC(=O)/C=C/c1ccc(OC)c(OC)c1)oc1ccccc12,14.5% (inactive),–
Cc1ccc(S(=O)(=O)N(C)CC(=O)OCC(=O)N2CCCC2=O)cc1,-12.9% (inactive),–
O=C(COc1ccc(Br)cc1Cl)c1ccc[nH]1,24.7% (inactive),–
Nc1nonc1-n1nnc(C(=O)N/N=C/c2ccc(F)cc2)c1-c1cccs1,4.3% (inactive),–
N#C/C(C(N)=O)=c1/ccc2c(c1)N1C3=C(CCCC3)CC3CCCCC31N=2 (stereo not drawn),-26.9% (inactive),–
CCc1ccccc1NC(=O)COc1ccc(N2CC(C(N)=O)CC2=O)cc1 (stereo not drawn),11.4% (inactive),–
C[C@H]1[C@H](C)CC[C@]2(C)CC[C@]3(C)C(=CC[C@@H]4[C@@]5(C)CC[C@@H](O)[C@](C)(C(=O)O)[C@@H]5CC[C@]43C)[C@H]12,77% (active),–
COc1ccccc1-c1cc(C(=O)Nc2cc(C)n(Cc3ccc(Cl)cc3)n2)no1,7.9% (inactive),–
COc1ccc(-c2nn(-c3ccccc3)cc2/C=C(\C#N)C(N)=O)cc1[N+](=O)[O-],43.3% (inactive),–
N#CC1=C2SCN(c3ccccc3)CN2C(=O)CC1c1cccs1 (stereo not drawn),74% (inactive),42.2

Structure (SMILES),inhibition,inhibition (measured here: average of repeat tests) [%]
Oc1ccc(N=C/C=C/c2ccc(Br)cc2)cc1-c1nc2ccccc2s1,62.9% (active),–
CCCC(=O)N(Cc1cc(=O)[nH]c2ccccc12)c1ccc(C)cc1,14.9% (inactive),–
O=C1N/C(=C/c2ccc(N3CCOCC3)o2)C(=O)N1c1ccccc1,44.8% (inactive),–
O=C(NNC(=S)NC(=O)c1ccccc1)c1ccc([N+](=O)[O-])cc1,-13% (inactive),–
O=C(N/N=C/c1ccccc1)c1ccc(CN2C(=O)c3cccc4cccc2c34)cc1,36.4% (inactive),–
O=c1cc2c(=O)oc3cc(O)c(O)oc3c2c(O)c1O,70% (active),–
CC(C)(C)C1CCC(=NNC(=O)C(=O)NC2CCCCC2)CC1 (stereo not drawn),2.1% (inactive),–
O=C(Nc1ccc(C2=NCCN2)cc1)c1ccc(Cl)c(C(=O)Nc2ccc(C3=NCCN3)cc2)c1,36.8% (inactive),–
Cc1cc(-c2cc(C(=O)O)c3ccccc3n2)c(C)s1,9.2% (inactive),–
COc1ccc(CN(C(=O)c2cc(=O)c3cc(C)cc(C)c3o2)C2CCS(=O)(=O)C2)cc1 (stereo not drawn),0% (inactive),–
Cn1c(=O)c(C(=O)COC(=O)c2cc(-c3ccccc3)nc3ccccc23)c(N)n(Cc2ccccc2)c1=O,26.2% (inactive),–
CCN(CC)c1ccc(/C=N/NC(=O)c2c(Cl)c(C)nn2C)cc1,10.2% (inactive),–
CS(=O)(=O)C1=NSC2=NC(=O)/C(=C\c3cccn3-c3ccccc3Cl)C(=N)N21,68.7% (active),–
O=C(c1csc2c1CCCC2)N1CCN(c2ccccc2)CC1,-0.9% (inactive),–
O=C(O)c1cc(-c2ccco2)nc2ccccc12,-11.5% (inactive),–
N=C1C(c2nc3ccccc3[nH]2)=C(O)CN1NC(=O)c1c[nH]c2ccccc12,2.4% (inactive),–
O=C(/C=C/c1ccco1)Nc1nc(-c2ccccn2)cs1,54.1% (active),–
O=C(Nc1cccc(S(=O)(=O)NC2=NCCC2)c1)c1cc(-c2ccco2)nc2ccccc12,61.9% (active),–
Cc1ccc(N2CCN(/N=C/C=C/c3ccccc3)CC2)cc1,2.8% (inactive),–

Structure (SMILES),inhibition,inhibition (measured here: average of repeat tests) [%]
NS(=O)(=O)c1ccc(N=Nc2c(O)c(C(=O)O)cc3ccccc23)cc1,20.5% (inactive),–
CCOC(=O)C1=C(Cc2ccc(OC)cc2)C(=O)c2ccccc2C1=O,61.9% (active),–
Cc1cccc(C(=O)O)c1NC(=O)Cc1cccc2ccccc12,9.3% (inactive),–
CC(=O)Nc1ccc2nsnc2c1,9% (inactive),–
O=C(NCc1ccc(F)cc1)C1CCCN1C(=O)Nc1cccc(F)c1 (stereo not drawn),8.7% (inactive),–
COc1ccc2nc3ccccc3nc2c1,23.5% (inactive),–
CC1=CCC2C(=O)N(c3ccc(C)cc3)C(=O)C2C1 (stereo not drawn),6.6% (inactive),–
Cc1ccc(/C=C2\SC(=S)N(/N=C/c3cc([N+](=O)[O-])ccc3O)C2=O)o1,73.2% (active),–
COC(=O)CCC(NC(=O)c1cc(-c2ccc3c(c2)OCCO3)oc1C)C(=O)OC (stereo not drawn),61.5% (active),–
CC(C)O/C(=N\S(=O)(=O)c1ccc(Cl)cc1)c1ccccc1,3.7% (inactive),–
CS(=O)(=O)Nc1cccc2[nH]ncc12,6.1% (inactive),–
O=C(/C=C/c1ccc2c(c1)OCO2)Nc1nc(-c2ccccc2)cs1,26% (inactive),–
Oc1c(/C=C/C=C/C=Nc2ccccc2)sc(=S)n1Cc1ccccc1,50.6% (active),–
CCN(CC)CCNC(=O)c1ccc(NC(=O)COc2ccccc2F)cc1,-0.2% (inactive),–
CNC(=O)c1c(C)[nH]c(=S)c(C#N)c1-c1ccco1,-35.6% (inactive),–
Cc1ccc(N2CCN(C(=S)Nc3ccccc3C)CC2)cc1,-9.9% (inactive),–
Cc1cc(C)c(NC(=S)N(Cc2cccnc2)Cc2ccco2)c(C)c1,0.6% (inactive),–
CCc1nn2c(=O)cc(COc3ccc(/C=C4\C(=N)N5N=C(C)SC5=NC4=O)cc3)nc2s1,60% (active),–
c1ccc2c(c1)CCN(c1nc3ccccc3n3cnnc13)C2,3.9% (inactive),–
